From PubChem BioAssay (NCATS)
Several values for one entry are separate records, joined by “and”; a condition that tells them apart may be missing. Identical values can stand only once. Inconclusive results are not listed. Activity calls are given as the source filed them. Unless noted, calls come from the whole dose curve.

Experiments:
[1] = target: Vitamin D3 receptor (Homo sapiens) (UniProt P11473); assay: qHTS assay for small molecule antagonists of vitamin D receptor signaling (AID 588541); conditions: HEK293T VDR-UAS-bla, beta-lactamase ratio, antagonist mode; series mostly up to 76.7 µM;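 note: receptor activated by calcitriol during compound treatment; % is set by controls: 0 for no effect and ±100 for the full control effect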
Outline: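 Antagonist-mode beta-lactamase reporter assay: HEK293T VDR-UAS-bla cells were exposed to titrated compound alongside 1-alpha,25-dihydroxyvitamin D3 at 3 nM final for 16 h. Values were normalized to the 50 nM agonist control and DMSO basal, with IC50 and efficacy from Hill equation fits.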

[2] = target: Vitamin D3 receptor (Homo sapiens) (UniProt P11473); assay: qHTS assay for small molecule agonists of vitamin D receptor signaling (AID 588543); conditions: HEK293T VDR-UAS-bla, beta-lactamase ratio, 16 h; series mostly up to 76.8 µM;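 note: 0% = DMSO basal and 100% = reference agonist control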
Outline: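 qHTS in agonist mode: compound titrations stimulate a VDR-driven β-lactamase reporter in HEK293T cells over 16 h at 37 °C. Response normalized to 50 nM 1α,25-dihydroxyvitamin D3 = 100%, DMSO = 0%; Hill fitting gives EC50 and maximal response.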

[3] = qHTS assay for small molecule agonists of retinoid X receptor alpha signaling (AID 588544); conditions: HEK293T RXRa-UAS-bla, beta-lactamase reporter, 18 h; 530 nm emission
[4] = target: Retinoic acid receptor RXR-alpha (Homo sapiens) (UniProt P19793); assay: as above; conditions: HEK293T RXRa-UAS-bla, beta-lactamase reporter, 18 h; series mostly up to 76.7 µM
[5] = target: Thyroid hormone receptor beta (Homo sapiens) (UniProt P10828); assay: qHTS assay for small molecule agonists of thyroid hormone receptor beta signaling (AID 588545); conditions: TR-UAS-bla GripTite HEK 293, beta-lactamase ratio, agonist mode, 18 h, percent of T3 response, DMSO as zero; series mostly up to 76.7 µM;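 note: 0% = DMSO only and 100% = 10 nM T3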
Outline: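 Efficacy and EC50 values derive from Hill fits of qHTS titration data, normalized to 10 nM T3 and DMSO-only wells. HEK 293 reporter cells were stimulated for 18 hrs at 37 C, with beta-lactamase activity measured by CCF4 fluorescence.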

[6] = qHTS assay for small molecule antagonists of retinoid X receptor alpha signaling (AID 588546; active = well fitted inhibition curve with a large enough effect in the signal ratio, with a control signal flat, not every such curve was filed as active; the % refers to the signal ratio;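 note: cells stimulated with 9-cis-retinoic acid as agonist; % is set by controls: 0 for no effect and ±100 for the full control effect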); conditions: HEK293T RXRa-UAS-bla, beta-lactamase ratio, antagonist mode; measured here: W530 green channel, cytotoxicity proxy
Outline: (§1)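 Beta-lactamase reporter inhibition, read as CCF4 fluorescence ratio (ex 405, em 460/530 nm) after 2 h at RT. HEK293T UAS-bla cells, 2500/well, were stimulated with 9-cis-RA at 500 or 100 nM final alongside test compound for 18 h at 37 C.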

[7] = target: Retinoic acid receptor RXR-alpha (Homo sapiens) (UniProt P19793); assay: as above; conditions: HEK293T RXRa-UAS-bla, beta-lactamase ratio, antagonist mode
Outline: as §1

[8] = target: Thyroid hormone receptor beta (Homo sapiens) (UniProt P10828); assay: qHTS assay for small molecule antagonists of thyroid hormone receptor beta signaling (AID 588547; active = well fitted inhibition curve with a large enough effect in the signal ratio, with a control signal flat, not every such curve was filed as active; the % refers to the signal ratio;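 note: cells stimulated with 0.4 nM T3 agonist during compound exposure; % is set by controls: 0 for no effect and ±100 for the full control effect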); conditions: TR-UAS-bla HEK293, beta-lactamase ratio, antagonist mode, 18 h
Outline: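 Inhibition of T3-driven (0.4nM final) beta-lactamase reporter activity was measured over 0.59 nM to 92 uM compound after 18 h at 37 C. The cells were GripTite HEK293 TR-UAS-bla in charcoal/dextran-stripped serum, with CCF4 ratio read-out and IC50 from Hill fits.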

[9] = target: Voltage-gated inwardly rectifying potassium channel KCNH2 (Homo sapiens) (UniProt Q12809); assay: qHTS Assay for Small Molecule Inhibitors of the Human hERG Channel Activity (AID 588834; active = well fitted inhibition curve with a large enough effect;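 note: top concentration of the series differs between compounds; % is set by controls: 0 for no effect and ±100 for the full control effect; lower thallium flux fluorescence means stronger hERG block; nearly all actives have a fitted effect of over 50% in size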); conditions: U2OS BacMam hERG, FluxOR thallium flux fluorescence; series mostly up to 46.1 µM
Outline: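 Measured: FluxOR fluorescence after thallium stimulation in U2OS cells transduced with hERG by baculovirus. Compounds pre-incubated around 10 min; medium Opti-MEM with 2% FCS. AC50 from Hill equation.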

[10] = target: Peroxisome proliferator-activated receptor gamma (Homo sapiens) (UniProt P37231); assay: qHTS assay for small molecule antagonists of peroxisome proliferator-activated receptor gamma signaling (AID 588537; active = well fitted inhibition curve with a large enough effect in the signal ratio, with a control signal flat, not every such curve was filed as active; the % refers to the signal ratio;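 note: reporter cells co-stimulated with 50 nM rosiglitazone agonist during compound treatment; % of control where 0% means no effect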); conditions: HEK293 PPARg-UAS-bla, beta-lactamase ratio, antagonist mode; series mostly up to 76.8 µM
Outline: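 Antagonist mode, beta-lactamase reporter in HEK293; charcoal/dextran FBS 1%; 3000 cells/well, 37 C 6-6.5 h; cpd titration + rosiglitazone 50 nM final, 16 h 37 C; CCF4, 2 h RT; 460/530 nm; Hill fit → IC50, efficacy.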

Chain of Voltage-gated inwardly rectifying potassium channel KCNH2 (Homo sapiens) (Q12809 whole entry, looked up): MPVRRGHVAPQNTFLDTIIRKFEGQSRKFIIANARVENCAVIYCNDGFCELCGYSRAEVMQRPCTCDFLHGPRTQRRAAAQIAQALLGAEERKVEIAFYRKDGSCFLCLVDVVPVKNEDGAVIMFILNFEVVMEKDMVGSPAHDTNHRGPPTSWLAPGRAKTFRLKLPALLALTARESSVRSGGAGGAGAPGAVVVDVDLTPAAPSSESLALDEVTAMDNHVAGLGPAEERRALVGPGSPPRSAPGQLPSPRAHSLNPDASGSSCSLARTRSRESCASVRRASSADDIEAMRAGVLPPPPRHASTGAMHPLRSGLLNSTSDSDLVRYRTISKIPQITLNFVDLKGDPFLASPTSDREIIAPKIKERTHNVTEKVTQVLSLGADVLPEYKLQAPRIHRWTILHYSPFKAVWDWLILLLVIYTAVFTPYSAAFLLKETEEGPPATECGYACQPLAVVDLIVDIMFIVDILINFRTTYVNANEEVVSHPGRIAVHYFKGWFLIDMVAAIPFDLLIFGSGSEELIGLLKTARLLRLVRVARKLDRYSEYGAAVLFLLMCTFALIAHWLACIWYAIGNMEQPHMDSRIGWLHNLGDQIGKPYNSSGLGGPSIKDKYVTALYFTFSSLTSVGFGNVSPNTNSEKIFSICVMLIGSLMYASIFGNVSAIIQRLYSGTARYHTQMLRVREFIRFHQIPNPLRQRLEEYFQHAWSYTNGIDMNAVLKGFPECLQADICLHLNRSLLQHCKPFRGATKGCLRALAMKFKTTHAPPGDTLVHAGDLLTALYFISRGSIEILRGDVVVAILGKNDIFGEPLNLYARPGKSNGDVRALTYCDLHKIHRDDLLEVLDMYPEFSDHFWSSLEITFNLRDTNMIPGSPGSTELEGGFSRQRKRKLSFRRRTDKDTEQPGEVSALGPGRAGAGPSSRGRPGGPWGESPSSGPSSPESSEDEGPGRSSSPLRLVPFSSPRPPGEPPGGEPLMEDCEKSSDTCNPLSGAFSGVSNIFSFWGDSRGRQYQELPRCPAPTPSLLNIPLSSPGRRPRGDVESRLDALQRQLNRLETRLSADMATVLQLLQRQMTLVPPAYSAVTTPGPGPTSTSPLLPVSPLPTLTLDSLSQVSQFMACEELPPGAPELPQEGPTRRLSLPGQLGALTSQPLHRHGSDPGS
Chain of Retinoic acid receptor RXR-alpha (Homo sapiens) (P19793 whole entry, looked up): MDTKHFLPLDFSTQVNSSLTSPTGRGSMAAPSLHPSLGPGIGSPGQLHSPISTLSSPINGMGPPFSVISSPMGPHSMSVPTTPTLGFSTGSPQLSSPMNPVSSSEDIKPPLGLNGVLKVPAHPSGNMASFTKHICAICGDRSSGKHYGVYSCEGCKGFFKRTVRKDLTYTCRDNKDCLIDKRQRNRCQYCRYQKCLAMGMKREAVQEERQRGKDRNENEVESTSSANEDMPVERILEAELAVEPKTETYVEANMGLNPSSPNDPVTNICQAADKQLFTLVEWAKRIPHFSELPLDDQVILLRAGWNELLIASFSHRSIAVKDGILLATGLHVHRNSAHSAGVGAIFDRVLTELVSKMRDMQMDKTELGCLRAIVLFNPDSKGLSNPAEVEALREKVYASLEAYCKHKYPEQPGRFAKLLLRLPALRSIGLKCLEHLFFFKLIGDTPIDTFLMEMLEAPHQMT
Chain of Thyroid hormone receptor beta (Homo sapiens) (P10828 whole entry, looked up): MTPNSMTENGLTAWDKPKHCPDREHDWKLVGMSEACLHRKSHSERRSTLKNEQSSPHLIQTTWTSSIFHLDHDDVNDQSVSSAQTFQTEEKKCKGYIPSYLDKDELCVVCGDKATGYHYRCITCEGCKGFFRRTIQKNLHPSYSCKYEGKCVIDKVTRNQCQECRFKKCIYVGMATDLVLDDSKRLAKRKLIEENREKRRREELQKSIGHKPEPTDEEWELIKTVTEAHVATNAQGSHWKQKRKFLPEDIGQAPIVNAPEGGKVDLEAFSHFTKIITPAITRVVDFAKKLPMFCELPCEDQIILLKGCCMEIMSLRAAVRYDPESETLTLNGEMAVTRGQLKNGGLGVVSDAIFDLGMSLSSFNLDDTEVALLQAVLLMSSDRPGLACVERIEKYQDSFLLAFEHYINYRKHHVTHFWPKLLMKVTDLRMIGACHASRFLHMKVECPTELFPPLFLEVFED
Chain of Peroxisome proliferator-activated receptor gamma (Homo sapiens) (P37231 whole entry, looked up): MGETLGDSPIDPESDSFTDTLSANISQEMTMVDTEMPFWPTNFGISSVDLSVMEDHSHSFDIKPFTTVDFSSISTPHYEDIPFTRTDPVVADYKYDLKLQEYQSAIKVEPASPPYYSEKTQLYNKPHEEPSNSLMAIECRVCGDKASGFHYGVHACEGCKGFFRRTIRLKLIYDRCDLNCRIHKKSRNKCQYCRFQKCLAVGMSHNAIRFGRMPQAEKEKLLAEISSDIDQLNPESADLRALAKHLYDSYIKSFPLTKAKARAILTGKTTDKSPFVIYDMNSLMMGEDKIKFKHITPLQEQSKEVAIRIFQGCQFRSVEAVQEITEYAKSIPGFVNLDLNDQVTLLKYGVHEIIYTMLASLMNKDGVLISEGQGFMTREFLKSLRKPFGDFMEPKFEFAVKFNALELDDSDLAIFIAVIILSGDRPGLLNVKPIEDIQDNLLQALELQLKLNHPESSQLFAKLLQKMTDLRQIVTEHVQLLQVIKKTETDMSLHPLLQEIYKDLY
Chain of Vitamin D3 receptor (Homo sapiens) (P11473 whole entry, looked up): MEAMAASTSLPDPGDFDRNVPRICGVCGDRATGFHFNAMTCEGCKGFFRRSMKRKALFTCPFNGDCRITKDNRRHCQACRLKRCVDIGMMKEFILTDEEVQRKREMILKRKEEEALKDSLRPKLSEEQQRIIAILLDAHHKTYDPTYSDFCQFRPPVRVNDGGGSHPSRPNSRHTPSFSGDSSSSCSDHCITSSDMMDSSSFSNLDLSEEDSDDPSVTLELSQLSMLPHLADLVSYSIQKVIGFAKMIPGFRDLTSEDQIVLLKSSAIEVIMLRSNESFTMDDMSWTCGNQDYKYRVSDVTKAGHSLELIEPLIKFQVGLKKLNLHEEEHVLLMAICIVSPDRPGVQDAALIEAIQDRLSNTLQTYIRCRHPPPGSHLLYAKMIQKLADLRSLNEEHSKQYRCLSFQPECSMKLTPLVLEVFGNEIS

OCl
inactive: outcome [1] | outcome [2] | outcome [4] | outcome [5] | max response [7] 40.5% | activity change % (negative = inhibition) [8] -3.27% | Potency [9]
1.84%: max response [6]
-6.54%: max response [3]

CO
-9.41%: max response [3]
-6.65%: max response [6]
inactive: outcome [1] | outcome [2] | outcome [4] | outcome [5] | max response [7] -0.242% | activity change % (negative = inhibition) [8] 0.348% | Potency [9]

CC(C)(C)CC(C)(C)c1ccc(OCCO)cc1
inactive: outcome [10] | outcome [1] | outcome [2] | outcome [4] | max response [7] -7.14% | Potency [9]
19.7%: max response [3]
6.21%: max response [6]

OCc1ccccc1
inactive: outcome [10] | outcome [2] | outcome [4] | outcome [5] | max response [7] -2.03% | activity change % (negative = inhibition) [8] -15.9% | Potency [9]
-9.58%: max response [6]
-12.3%: max response [3]

Oc1cccc(O)c1O
-1.33%: max response [6]
inactive: outcome [10] | outcome [1] | outcome [2] | outcome [4] | outcome [5] | max response [7] -0.897% | activity change % (negative = inhibition) [8] -26.7% | Potency [9]
-4%: max response [3]

CC1=CCC2CC1C2(C)C (configuration not stated)
inactive: outcome [10] | outcome [1] | outcome [2] | outcome [4] | outcome [5] | max response [7] 2.29% | activity change % (negative = inhibition) [8] 6.5% | Potency [9]
-0.211%: max response [3]
-2.11%: max response [6]

COC(=O)c1ccccc1O
1.7% and -5.56%: max response [6]
inactive: outcome [1] | outcome [2] | outcome [4] | outcome [5] | max response [7] -1.72% and -1.77% | activity change % (negative = inhibition) [8] -3.85% | Potency [9]
-1.26% and -12.6%: max response [3]

OB(O)O
-5.98% and -1.26%: max response [3]
inactive: outcome [10] | outcome [1] | outcome [2] | outcome [4] | outcome [5] | max response [7] 9.01% and 7.69% | activity change % (negative = inhibition) [8] 3.84% and -13.5% | Potency [9]
-7.19% and -10.5%: max response [6]

Nc1ncnc2c1ncn2[C@H]1CC[C@@H](CO)O1
11.3% and 13.8%: max response [3]
0.911%: max response [6]
inactive: outcome [10] | outcome [1] | outcome [2] | outcome [4] | outcome [5] | max response [7] -6.41% | activity change % (negative = inhibition) [8] -11% and 4.8% | Potency [9]

CCCCCCCCCCCCCCCCCC(=O)OC[C@@H](O)[C@H]1OC[C@H](O)[C@H]1O
-3.05%: max response [6]
-15.4%: max response [3]
inactive: outcome [10] | outcome [1] | outcome [2] | outcome [4] | outcome [5] | max response [7] -7.79% | activity change % (negative = inhibition) [8] 11.4%

CO[C@@H]1[C@H](OC(=O)/C=C/C=C/C=C/C=C/C(=O)O)CC[C@]2(CO2)[C@H]1[C@@]1(C)O[C@@H]1CC=C(C)C
-0.294%: max response [6]
11.1%: max response [3]
inactive: outcome [10] | outcome [2] | outcome [4] | outcome [5] | max response [7] 18.1% | activity change % (negative = inhibition) [8] 15% | Potency [9]

C=CC(C)(O)CC/C=C(\C)CCC=C(C)C (configuration not stated)
inactive: outcome [10] | outcome [4] | outcome [5] | max response [7] 13.1% | Potency [9]
-3.85%: max response [6]
4.32%: max response [3]

Cc1ccc(S(=O)(=O)NCl)cc1
inactive: outcome [10] | outcome [4] | outcome [5] | max response [7] 17.1% | activity change % (negative = inhibition) [8] 3.3% | Potency [9]
-13.1%: max response [3]
-12.9%: max response [6]

CC(C)CCC[C@@H](C)[C@H]1CC[C@H]2[C@@H]3CC=C4C[C@@H](O)CC[C@]4(C)[C@H]3CC[C@]12C
inactive: outcome [10] | outcome [2] | outcome [5] | max response [7] -19.4% | activity change % (negative = inhibition) [8] -1.74% | Potency [9]
11.8%: max response [6]

N[C@@H](Cc1cc(I)c(Oc2ccc(O)c(I)c2)c(I)c1)C(=O)O
1.66%: max response [3]
inactive: outcome [10] | outcome [1] | outcome [2] | outcome [4] | Potency [9]

CCCCC(CC)COS(=O)(=O)O (configuration not stated)
-9.2%: max response [3]
inactive: outcome [1] | outcome [2] | outcome [4] | outcome [5] | max response [7] 7.69% | activity change % (negative = inhibition) [8] 9.71% | Potency [9]
-15.9%: max response [6]

Nc1ccc(N=Nc2ccccc2)c(N)n1
-12.2%: max response [6]
inactive: outcome [10] | outcome [1] | outcome [2] | outcome [4] | max response [7] -21% | Potency [9]
-10.9%: max response [3]
